ΔTm data for 25 compounds are collected here from ChEMBL document CHEMBL5308504, “Tm Shift (DSF) assay results for EUbOPEN Chemogenomics Library” (2023).

Common to all, as to conditions: Compound concentration 20.0 uM, Protein concentration 2.0 uM, Result type QC Liability
Experiment [1] deals with Tyrosine-protein kinase ABL1 (Homo sapiens) (UniProt P00519).
Experiment [2] has as its target Cyclin-dependent kinase 2 (Homo sapiens) (UniProt P24941).
For experiment [3], the target named is Casein kinase I isoform delta (Homo sapiens) (UniProt P48730).
Chain of Casein kinase I isoform delta (Homo sapiens) (P48730 whole entry, looked up, canonical isoform): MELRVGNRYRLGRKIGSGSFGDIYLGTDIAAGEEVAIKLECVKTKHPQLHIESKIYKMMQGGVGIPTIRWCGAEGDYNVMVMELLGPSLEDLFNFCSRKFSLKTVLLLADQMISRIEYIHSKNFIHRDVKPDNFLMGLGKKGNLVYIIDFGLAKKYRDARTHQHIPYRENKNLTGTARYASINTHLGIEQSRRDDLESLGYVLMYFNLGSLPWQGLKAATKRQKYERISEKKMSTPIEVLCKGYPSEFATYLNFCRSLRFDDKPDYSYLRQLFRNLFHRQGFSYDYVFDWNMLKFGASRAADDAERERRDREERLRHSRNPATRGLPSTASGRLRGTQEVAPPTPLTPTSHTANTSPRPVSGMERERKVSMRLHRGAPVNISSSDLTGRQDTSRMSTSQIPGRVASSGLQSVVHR
Experiment [4] concerns the target Glycogen synthase kinase-3 beta (Homo sapiens) (UniProt P49841).
Experiment [5] addresses Mitogen-activated protein kinase 1 (Homo sapiens) (UniProt P28482).
In experiment [6] the target is T1, Aurora kinase A (Homo sapiens) (UniProt O14965).
T1 sequence (whole entry): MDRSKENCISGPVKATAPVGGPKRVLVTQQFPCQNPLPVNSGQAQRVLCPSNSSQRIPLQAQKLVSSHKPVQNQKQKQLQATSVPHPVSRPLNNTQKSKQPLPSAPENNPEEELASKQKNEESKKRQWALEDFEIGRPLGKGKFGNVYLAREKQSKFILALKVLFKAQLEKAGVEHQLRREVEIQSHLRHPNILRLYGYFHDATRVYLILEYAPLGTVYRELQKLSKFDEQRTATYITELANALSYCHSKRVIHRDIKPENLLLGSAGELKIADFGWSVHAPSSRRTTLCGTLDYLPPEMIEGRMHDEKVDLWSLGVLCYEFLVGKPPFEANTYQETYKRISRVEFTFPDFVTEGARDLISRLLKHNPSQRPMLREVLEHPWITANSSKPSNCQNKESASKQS

Chain of Glycogen synthase kinase-3 beta (Homo sapiens) (P49841 whole entry, looked up): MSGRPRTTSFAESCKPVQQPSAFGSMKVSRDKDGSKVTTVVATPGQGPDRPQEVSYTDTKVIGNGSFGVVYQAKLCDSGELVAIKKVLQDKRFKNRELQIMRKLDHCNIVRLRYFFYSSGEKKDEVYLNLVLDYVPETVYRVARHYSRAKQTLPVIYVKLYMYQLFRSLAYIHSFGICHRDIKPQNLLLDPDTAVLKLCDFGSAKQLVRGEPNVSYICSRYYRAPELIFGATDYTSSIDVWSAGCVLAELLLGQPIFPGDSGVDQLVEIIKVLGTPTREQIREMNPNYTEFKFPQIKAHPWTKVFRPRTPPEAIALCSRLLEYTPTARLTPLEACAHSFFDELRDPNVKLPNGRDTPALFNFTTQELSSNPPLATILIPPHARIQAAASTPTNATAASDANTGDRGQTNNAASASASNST
Chain of Tyrosine-protein kinase ABL1 (Homo sapiens) (P00519 whole entry): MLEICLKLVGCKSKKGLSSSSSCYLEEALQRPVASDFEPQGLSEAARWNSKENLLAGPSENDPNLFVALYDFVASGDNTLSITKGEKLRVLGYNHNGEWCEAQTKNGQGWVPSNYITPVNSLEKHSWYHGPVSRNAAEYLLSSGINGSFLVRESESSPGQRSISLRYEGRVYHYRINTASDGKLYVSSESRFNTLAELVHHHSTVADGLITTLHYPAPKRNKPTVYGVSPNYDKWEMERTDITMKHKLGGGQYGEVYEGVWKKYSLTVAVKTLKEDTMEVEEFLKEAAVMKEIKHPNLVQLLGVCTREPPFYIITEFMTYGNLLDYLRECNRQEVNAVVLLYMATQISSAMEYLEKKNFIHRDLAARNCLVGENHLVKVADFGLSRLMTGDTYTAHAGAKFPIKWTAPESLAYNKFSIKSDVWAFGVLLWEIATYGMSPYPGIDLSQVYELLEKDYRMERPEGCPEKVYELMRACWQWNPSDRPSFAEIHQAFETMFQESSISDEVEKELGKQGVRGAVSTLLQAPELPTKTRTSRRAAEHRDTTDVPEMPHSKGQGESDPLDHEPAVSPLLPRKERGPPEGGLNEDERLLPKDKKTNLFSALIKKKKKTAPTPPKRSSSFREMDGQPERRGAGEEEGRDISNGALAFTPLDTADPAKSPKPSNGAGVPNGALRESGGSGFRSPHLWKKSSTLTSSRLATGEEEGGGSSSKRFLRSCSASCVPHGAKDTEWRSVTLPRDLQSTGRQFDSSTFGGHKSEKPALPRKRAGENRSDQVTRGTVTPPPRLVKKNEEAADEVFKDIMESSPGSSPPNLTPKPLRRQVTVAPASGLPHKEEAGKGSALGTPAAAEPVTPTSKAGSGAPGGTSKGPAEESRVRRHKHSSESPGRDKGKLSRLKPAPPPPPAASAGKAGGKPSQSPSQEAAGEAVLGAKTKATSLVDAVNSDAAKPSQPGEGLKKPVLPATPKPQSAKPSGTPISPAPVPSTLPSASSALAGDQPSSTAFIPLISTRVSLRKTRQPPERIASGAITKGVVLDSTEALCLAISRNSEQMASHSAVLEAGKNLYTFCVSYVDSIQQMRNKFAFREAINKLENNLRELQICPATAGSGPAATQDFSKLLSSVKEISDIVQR
Chain of Mitogen-activated protein kinase 1 (Homo sapiens) (P28482 whole entry): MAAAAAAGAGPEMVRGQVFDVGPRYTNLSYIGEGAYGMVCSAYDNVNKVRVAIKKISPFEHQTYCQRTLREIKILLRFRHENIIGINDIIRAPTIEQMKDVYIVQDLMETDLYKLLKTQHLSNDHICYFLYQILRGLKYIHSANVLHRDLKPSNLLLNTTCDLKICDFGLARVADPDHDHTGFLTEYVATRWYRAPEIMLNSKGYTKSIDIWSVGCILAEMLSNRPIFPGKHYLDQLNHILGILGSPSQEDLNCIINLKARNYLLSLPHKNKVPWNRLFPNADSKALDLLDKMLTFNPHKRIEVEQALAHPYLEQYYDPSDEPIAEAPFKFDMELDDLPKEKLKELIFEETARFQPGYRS

In general, ΔTm refers to the change in melting temperature against a reference sample. Turning to `O=C(Nc1snnc1C(=O)Nc1ccc(N2CCCC2)cc1)c1cncc(C(F)(F)F)c1`, the thermal shift (ΔTm) is 0.66 °C in experiment [1]; 0.59 °C in experiment [2]; 1.04 °C in experiment [3]; -1.38 °C in experiment [4]; 0.03 °C in experiment [5]; -0.75 °C in experiment [6].
For `COc1cc(C(=O)NC2CCN(C)CC2)ccc1Nc1ncc(C(F)(F)F)c(NCc2ccc(C)cc2N(C)S(C)(=O)=O)n1`, the ΔTm in experiment [1] is 0.73 °C; in experiment [2], 0.29 °C; in experiment [3] it was 1.1 °C; in experiment [4], -0.29 °C; in experiment [5] it was 3.52 °C; in experiment [6] it was 5.17 °C.
Regarding `CCCc1c(OCCCOc2ccc(OCC(=O)O)cc2)ccc(C(C)=O)c1O`, the thermal shift (ΔTm) in experiment [1] was 0.08 °C; in experiment [2], -0.16 °C; in experiment [3], 1.18 °C; in experiment [4] it was -0.07 °C; in experiment [5], -0.16 °C; in experiment [6] it was -1.56 °C.
For `O=C1CCCc2[nH]c(-c3ccnc(NCC4CC4)c3)c(Nc3ccccc3)c21`, the shift in melting temperature (ΔTm) in experiment [1] is -0.41 °C; in experiment [2] it was 0.46 °C; in experiment [3], 3.16 °C; in experiment [4] it was 1.37 °C; in experiment [5] it was -0.73 °C; in experiment [6], 0.11 °C.
On to `Cc1n[nH]c2ncc(C(=O)N3CCC[C@H]3c3ccc(Cl)cc3)cc12`, for which the ΔTm in experiment [1] was found to be 0.42 °C; in experiment [2], 0.82 °C; in experiment [3], 0.12 °C; in experiment [4], 7.82 °C; in experiment [5] it was 0.69 °C; in experiment [6], 0.03 °C.
With `CNC(=O)c1ccc2c(c1)ncn2-c1ccc(CC(=O)OC(C)(C)C)cc1`, the ΔTm is 4.4 °C in experiment [1]; 0.07 °C in experiment [2]; -0.01 °C in experiment [3]; -0.5 °C in experiment [4]; 0.2 °C in experiment [5]; 0.99 °C in experiment [6].
`CN[C@@H](C)C(=O)N[C@H](C(=O)N1CCC[C@H]1c1nc(C(=O)c2ccc(F)cc2)cs1)C1CCCCC1`: the thermal shift (ΔTm) in experiment [1] was 0.09 °C; in experiment [2] it was 0.27 °C; in experiment [3], 0.62 °C; in experiment [4], -1.01 °C; in experiment [5], 0.23 °C; in experiment [6], -1.15 °C.
With `CCOC(=O)Nc1ccc2c(c1)N(C(=O)CN(CC)CC)c1ccccc1CC2`, the ΔTm in experiment [1] is 0.17 °C; in experiment [2], 0.57 °C; in experiment [3] it was 0.58 °C; in experiment [4], -0.12 °C; in experiment [5], 0.19 °C; in experiment [6], -1.06 °C.
On to `CCc1cc2c(cc1N1CCC(N3CCOCC3)CC1)C(C)(C)c1[nH]c3cc(C#N)ccc3c1C2=O`, for which the shift in melting temperature (ΔTm) in experiment [1] is 0.88 °C; in experiment [2], 1.02 °C; in experiment [3], 0.16 °C; in experiment [4], 0.18 °C; in experiment [5], 0.1 °C; in experiment [6], -0.02 °C.
As to `CCC(C(=O)Nc1ccc(-c2cc3ccccc3s2)c(C(N)=O)c1)c1nccs1` (stereo not given), the ΔTm in experiment [1] stood at 0.88 °C; in experiment [2], 0.25 °C; in experiment [3], 0.47 °C; in experiment [4], 0.69 °C; in experiment [5], 0.41 °C; in experiment [6], 0.34 °C.
`CCCCCCCC/C=C\CCCCCCCC(=O)NCCO`: the shift in melting temperature (ΔTm) was -1.47 °C in experiment [1]; -0.92 °C in experiment [2]; -0.85 °C in experiment [3]; -2.08 °C in experiment [4]; -1.79 °C in experiment [5]; -2.91 °C in experiment [6].
With `CC(C)(c1ccc(OCc2cccc(COc3ccc(C(=N)N)cc3)c2)cc1)c1ccc(O[C@@H]2O[C@H](C(=O)O)[C@@H](O)[C@H](O)[C@H]2O)cc1`, the ΔTm in experiment [1] was -2.82 °C; in experiment [2], -1.86 °C; in experiment [3], -5.29 °C; in experiment [4] it was -4.59 °C; in experiment [5], -6.63 °C; in experiment [6], -5.6 °C.
Take `Cn1nc(C(=O)NCc2ccc(C(=O)O)cc2)cc1-c1ccc2[nH]ccc2c1`: the thermal shift (ΔTm) in experiment [1] is 0.76 °C; in experiment [2] it was 0.58 °C; in experiment [3], 0.39 °C; in experiment [4], -0.55 °C; in experiment [5], 0.47 °C; in experiment [6], 0.09 °C.
In the case of `C[C@@H]1CCNC(=O)c2cc3ccc(C(=O)Nc4nc5ccccc5n4CCCN(C)C)cc3n21`, the shift in melting temperature (ΔTm) turned out to be 1.4 °C in experiment [1]; 0.73 °C in experiment [2]; 2.87 °C in experiment [3]; 0.5 °C in experiment [4]; 0.36 °C in experiment [5]; 3.79 °C in experiment [6].
`COCCN(C)c1ccc(NC(=O)/C=C(\C)c2ccc3ccccc3c2)c(C(=O)O)c1`: the shift in melting temperature (ΔTm) in experiment [1] was -1.57 °C; in experiment [2], 1.03 °C; in experiment [3], 1.4 °C; in experiment [4], 2.78 °C; in experiment [5], -0.17 °C; in experiment [6] it was 1.7 °C.
For the compound `Nc1nccc(-c2c(-c3ccc(F)cc3)ncn2C2CCCCC2)n1`, the shift in melting temperature (ΔTm) in experiment [1] was 2.76 °C; in experiment [2], -0.08 °C; in experiment [3] it was 8.08 °C; in experiment [4], 2.6 °C; in experiment [5], 0.33 °C; in experiment [6], -0.66 °C.
Regarding `COc1cc(CN(CCN)C(=O)N[C@@H](C)c2ccccc2)ccc1OCc1ccccc1`, the ΔTm in experiment [1] is 0.76 °C; in experiment [2], 1.02 °C; in experiment [3], 0.16 °C; in experiment [4], -0.67 °C; in experiment [5], 0.02 °C; in experiment [6], 0.4 °C.
Turning to `COc1cc(C(=O)NCCOCCOCCOCCC(=O)Nc2cccc3c2C(=O)N(C2CCC(=O)NC2=O)C3=O)ccc1Nc1ncc(C(F)(F)F)c(Oc2cccc3c2C(=O)CC3)n1` (stereo not given), the shift in melting temperature (ΔTm) in experiment [1] is -0.1 °C; in experiment [2], -0.45 °C; in experiment [3], -2.13 °C; in experiment [4] it was -0.22 °C; in experiment [5], -2.51 °C; in experiment [6] it was 0.92 °C.
With `Fc1cccc(-n2cnc3c(NCc4nc5c(F)c(F)ccc5[nH]4)nc(N4CCOCC4)nc32)c1`, the shift in melting temperature (ΔTm) in experiment [1] was 1.99 °C; in experiment [2], 0.74 °C; in experiment [3] it was 3.88 °C; in experiment [4] it was 1.83 °C; in experiment [5], 0.22 °C; in experiment [6], 0.74 °C.
With `CC(=O)Nc1c(F)cc(C(=O)N[C@H]2CC[C@H](O)CC2)cc1O[C@@H](C)c1ccccc1`, the ΔTm was 0.21 °C in experiment [1]; 0.97 °C in experiment [2]; -0.03 °C in experiment [3]; -0.82 °C in experiment [4]; 0.43 °C in experiment [5]; -0.15 °C in experiment [6].
For `CNc1oc(-c2cccc3ccccc23)nc1C#N`, the shift in melting temperature (ΔTm) in experiment [1] was 0.54 °C; in experiment [2] it was 0.95 °C; in experiment [3], -0.04 °C; in experiment [4] it was 0.49 °C; in experiment [5], 0.02 °C; in experiment [6], 0.57 °C.
For the compound `O=C(O)c1cc(F)c2nc(N3[C@@H]4CC[C@H]3C[C@@H](OCc3c(-c5ccccc5OC(F)(F)F)noc3C3CC3)C4)sc2c1`, the ΔTm is 0.23 °C in experiment [1]; 0.38 °C in experiment [2]; 0.11 °C in experiment [3]; -5.45 °C in experiment [4]; -0.82 °C in experiment [5]; -8.04 °C in experiment [6].
On to `Cc1ccc2c(NS(=O)(=O)c3ccccc3Cl)cccc2c1Oc1ncccc1-c1ccnc(N[C@H]2CCCNC2)n1`, for which the ΔTm is 1.79 °C in experiment [1]; 0.86 °C in experiment [2]; 0.45 °C in experiment [3]; -0.76 °C in experiment [4]; -1.3 °C in experiment [5]; 1.28 °C in experiment [6].
Consider `CP(C)(=O)c1ccc(CNC(=O)C2CCN(S(=O)(=O)c3cc(Cl)cc(Cl)c3)CC2)cc1`, for which the ΔTm was 0.74 °C in experiment [1]; 0.5 °C in experiment [2]; 0.35 °C in experiment [3]; -0.16 °C in experiment [4]; 0.45 °C in experiment [5]; -0.19 °C in experiment [6].
Regarding `Cc1nc2ccc(Cl)cc2c(-c2ccccc2)c1CC(=O)O`, the thermal shift (ΔTm) amounted to 0.63 °C in experiment [1]; 0.84 °C in experiment [2]; 0.35 °C in experiment [3]; 0.14 °C in experiment [4]; 0.28 °C in experiment [5]; 0.17 °C in experiment [6].
